# ALOX15 inhib: blocks human 15-lipoxygenase activity; P16050; purified 15hLO-1, xylenol orange hydroperoxide absorbance; Potency, µM (doses to about 57.1 µM), inactives show at the top dose activity change, negative = inhibition, hits mostly inhibitors; 1.4% of 74,000 active; further: on the % scale 0 is the no-effect control and ±100 the full control effect; nearly all actives have a fitted effect of over 55% in size
#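 Quantitative HTS in 25 mM Hepes pH 7.5 containing 0.01% Triton X-100: human 15hLO-1 at 40 nM, arachidonic acid at 50 uM, 6 min turnover. Product quantified via ferrous oxidation/xylenol orange, 573:405 nm absorbance ratio.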
# Casp1 inh: caspase-1 (human) inhibition, allosteric or competitive. P29466. Potency, µM (doses to about 57.5 µM), inactives show at the top dose activity change, negative = inhibition, most hits filed as inhibitors. Caspase-1 enzyme, Ac-WEHD-AFC fluorogenic rate. 0.03% of 75,000 active;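 further: plate controls were vehicle for no effect and no substrate for full effect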
# ERK AVP block: blocks ERK signaling stimulated by vasopressin | Potency, µM (series often up to 57.5 µM), for the others: at the top dose activity, negative = inhibition, hits mostly inhibitors | HEK293-V1b, vasopressin-stimulated pERK AlphaScreen | AID 995 | 0.99% of 72,000 active; further: on the % scale 0 is the no-effect control and ±100 the full control effect; nearly all actives have a fitted effect of over 55% in size
#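 HEK293 cells stably expressing V1b receptor, seeded overnight in 1% FBS, were treated with compounds for 30 min at 37C, then stimulated 5 min with 25 nM vasopressin; phospho-ERK read by AlphaScreen SureFire after lysis.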
# Caspase-7 inhib: blocks human caspase-7 allosterically or competitively. 0.02% of 75,000 active. P55210. Potency, µM (top dose mostly 57.5 µM), without a hit: at the highest dose activity change, negative = inhibition, actives largely listed as inhibitors. recombinant caspase-7, Ac-DEVD-AFC fluorescence rate; active means well fitted inhibition curve with a large enough effect in the main read-out, with a control signal flat, not every such curve was filed as active; inconclusive means small, poorly fitted or top-dose-only effect, or a change in a side signal; further: % of control where 0% means no effect
# Target sequence (P55210 24-198 limits assumed): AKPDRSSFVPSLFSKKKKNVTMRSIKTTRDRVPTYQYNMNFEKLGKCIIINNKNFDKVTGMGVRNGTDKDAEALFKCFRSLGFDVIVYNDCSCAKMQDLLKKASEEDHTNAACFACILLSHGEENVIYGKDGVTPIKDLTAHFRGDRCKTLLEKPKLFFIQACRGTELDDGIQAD
# Target sequence (P55210 207-303 limits assumed): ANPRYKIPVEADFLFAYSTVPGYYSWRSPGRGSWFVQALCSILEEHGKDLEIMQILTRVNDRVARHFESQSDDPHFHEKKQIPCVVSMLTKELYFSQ
# Tau filament bind: binders of human tau filaments | Potency, µM (doses to about 57.1 µM), for inactives: at the top dose activity change, negative = inhibition | P10636 | recombinant tau filaments, thioflavin S fluorescence, 15 h; filaments grown with octadecylsulfate alongside compound | AID 596 | 2% of 71,000 active;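 further: on the % scale 0 is the no-effect control and ±100 the full control effect; actives lower thioflavin S fluorescence by blocking filaments or displacing dye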
#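 Quantitative HTS: thioflavine S signal from ODS-induced tau filaments, excited at 450 nm, emission 510 nm. Conditions: 1 uM tau, 30 uM ODS, 15 h at 37 C, pH 7.4.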
# Numbers without * were called inactive; u = inconclusive; x = no result shown; ! = a repeat was not active; [ ] = remark or other dose. An excerpt weighted towards active compounds, which were near 3.9% of everything screened. Unless noted, the call rests on the fitted dose curve; in most records, active means well fitted curve in the direction sought with a large enough effect; inconclusive means small, poorly fitted or top-dose-only effect, or another doubt; inactive means no such curve, though single readings can be large; an effect the other way counts as inactive or inconclusive. Potency means the concentration at half of the fitted maximal effect.
SMILES,ALOX15 inhib,Casp1 inh,ERK AVP block,Caspase-7 inhib,Tau filament bind
CCNc1nc(SC(C)C(=O)Nc2ccccc2)nc(N2CCOCC2)n1 (configuration not stated),3%,-3%,-28%,0%,6%
OC[C@@H]1NC[C@@H](O)[C@H]1O,10%,2%,23%,-1%,-6%
C/C=C/COC(=O)c1[nH]c2c(c1C)C(=O)CC(c1ccc(N(C)C)cc1)C2 (configuration not stated),4%,-3%,u,-3%,79%
COc1ccc(/C=C(\C#N)C(N)=O)cc1OC,3%[11.4 µM],1%[11.5 µM],-4%[11.5 µM],-3%[11.5 µM],-12%[11.4 µM]
O=S(=O)(Nc1ccc(S(=O)(=O)N2CCCCC2)cc1)c1cccs1,-1%,0%,-24%,-1%,2%
O=C(Nc1ccc(Nc2ccccc2)cc1)N1CCOCC1,0%,-3%,-7%,0%,16µM*
CCN=c1scc(-c2ccc3c(c2)NC(=O)CO3)n1N=C1CCCC1,-19%,0%,u,-7%,13µM*
O=[N+]([O-])c1cccc2c(Br)[nH]nc12,13µM*,3%,u,-2%,40µM*!
CCOC(=O)C1=C[C@@]2(CC)CCCN3CCc4c(n1c1ccccc41)C32 (some centres not stated),-7%,-1%,6%,-1%,x
Cc1cc(NC(=O)CCCC(=O)N(CC(=O)NC2CCCCC2)c2ccccc2)no1,25µM*,-14%,-14%,-12%,5%
COc1cccc(NC(=O)/C=C\c2ccc(Cl)cc2)c1,-2%[25.6 µM],-3%,32µM*,-2%,5%
Cc1ccc(C(=O)CCNc2ccc(Br)cc2)o1,6%,1%,-15%,-1%,-16%
O=C(CN1C(=O)c2ccccc2S1(=O)=O)NCCSc1ccccc1,0%,0%,-6%,0%,-3%
c1ccc(-c2nc(NCCCN3CCOCC3)c3ccccc3n2)cc1,u,0%,u,0%,5µM*
O=C(Cn1cnc2sc(-c3ccccc3)cc2c1=O)N1CCOCC1,2%,-2%,3%,-1%,3%
O=C(Nc1ccc(N2CCCC2)c(Cl)c1)c1ccco1,-24%[11.4 µM],u,u,-24%,4µM*
COc1ccccc1CCn1c(=O)c(-c2cccc(Cl)c2)nc2cncnc21,-23%,-5%,-28%,-10%,13µM*
O=C(/C=C/c1ccc2c(c1)OCO2)c1cccs1,-51%[25.6 µM],u,45%,u,x
CC(=O)c1cccc(NC(=O)C2CCN(S(=O)(=O)c3c(C)n[nH]c3C)CC2)c1,-10%,-2%,u,-3%,25µM*
COc1ccc2[nH]c3c(c2c1)CN(C)CC3,u,-7%,-23%,-10%,25µM*
FC(F)(F)c1ccccc1-c1nc(NC2CC2)c2ccccc2n1,-5%,0%,-29%,-4%,4%
O=C(Oc1cc2oc(=O)c3c(c2cc1Cl)CCCC3)c1ccco1,-6%,x,-9%,-18%,23%
COc1cccc(C2=NOC(C(=O)NC(C)C)C2)c1 (configuration not stated),-3%,4%,2%,-2%,0%
Oc1ccc(C=Nc2ccc(N3CCOCC3)cc2)c(O)c1,u,-5%,-22%,-13%,20µM*
Oc1ccc2cc(SSc3ccc4cc(O)ccc4c3)ccc2c1,u,-4%,26%,-3%,-17%
COc1ccc(N2CCC(CNS(=O)(=O)c3cccc(C(F)(F)F)c3)C2)cc1 (configuration not stated),0.79µM*,-3%,27%,-1%,1.3µM*
C/C(Cl)=C/Cn1c(SC(C)C)nc2c1c(=O)[nH]c(=O)n2C,u,-1%,16µM*,-1%,2%
COc1ccc(N2CCN(c3nc(NC(C)(C)C)nc(N4CCCCC4)n3)CC2)cc1,-8%,-2%,u,-1%,10µM*
c1ccc(-c2cc3c(N4CCOCC4)ncnc3s2)cc1,-12%,-8%,20µM*,-2%,u
